Hit rate of the full screen: of about 310,000 compounds, about 17,000 (5.5%) were called active. Roughly 11% stayed inconclusive and do not appear here. Calls come from the whole dose curve; as a rule, active = well fitted inhibition curve with a large enough effect; inconclusive = small, poorly fitted or top-dose-only effect, or effect the other way; inactive = no such curve, though single readings can be large or run the other way. For the sample, actives were picked, then their nearest neighbours and some compounds at random.
target: Nuclear receptor ROR-gamma (Mus musculus) (UniProt P51450); assay: qHTS for inhibitors of ROR gamma transcriptional activity; conditions: Drosophila S2 Gal4-RORgamma UAS-luciferase reporter, 20 h; series mostly up to 53.6 µM; activity change, negative = inhibition: at the top concentration; note: nearly all actives have a fitted effect of over 60% in size
Sequence (P51450 whole entry, looked up, the tested form may be a part): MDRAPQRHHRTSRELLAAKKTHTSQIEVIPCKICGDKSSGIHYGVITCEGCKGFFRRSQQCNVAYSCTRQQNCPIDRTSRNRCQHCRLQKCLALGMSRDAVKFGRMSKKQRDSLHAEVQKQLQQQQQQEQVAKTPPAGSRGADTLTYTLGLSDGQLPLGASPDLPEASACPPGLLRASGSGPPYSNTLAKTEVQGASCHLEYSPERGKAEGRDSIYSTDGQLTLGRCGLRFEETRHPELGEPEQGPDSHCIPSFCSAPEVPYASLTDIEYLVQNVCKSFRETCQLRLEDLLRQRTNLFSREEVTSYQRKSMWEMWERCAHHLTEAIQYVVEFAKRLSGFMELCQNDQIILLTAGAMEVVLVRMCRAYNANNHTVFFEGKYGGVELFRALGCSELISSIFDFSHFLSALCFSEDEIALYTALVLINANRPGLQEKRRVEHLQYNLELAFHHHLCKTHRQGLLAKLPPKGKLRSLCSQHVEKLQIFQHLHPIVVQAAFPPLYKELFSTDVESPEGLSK
Method in brief: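 Compounds are pin-transferred onto Drosophila Schneider cells expressing a copper-inducible Gal4–ROR gamma transactivation domain fusion. After 1 hr, copper sulfate is added to 700 uM final; luciferase is read 20 hr later.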
% is set by controls: 0 for no effect and ±100 for the full control effect; potency is the fitted concentration of half-maximal effect.

Activity change, negative = inhibition, inactive:
Cc1ccc(C(C)C)cc1OCC(=O)Nc1ccccc1N1CCCC1 2.35%
CCOC(=O)c1c(S(=O)(=O)Nc2cccc(Cl)c2)c(C)n(C)c1C -21.2%
Cc1nn(C)cc1CNC(=O)Nc1ccc(Cl)cc1 41.3%
Cc1cccc(N2CCN(C(=O)/C=C/c3ccco3)CC2)c1C 15.4%
O=C(CN1CCN(c2ccc(Cl)cc2)CC1)NCc1cccs1 11.9%
CC(=O)Nc1ccc(NC(=O)COc2ccc(-c3ccccc3)cc2)cc1 -2.09%
Cc1cc(C(=O)N/N=C/c2ccc(N3CCOCC3)cc2)c(C)o1 1.46%
COc1ccccc1C(=O)NC(=S)NC12CC3CC(CC(C3)C1)C2 -11%
Oc1ccccc1CN1CCN(C(c2ccccc2)c2ccccc2)CC1 20%
O=C(Nc1n[nH]c(C(F)(F)F)n1)c1cccs1 -2.77%
C/C(=N\NC(=O)Cc1ccc(Br)cc1)c1cccnc1 19.1%
CCOC(=O)C1=C(C)NC(=S)NC1c1cccs1 (stereo not given) -23.4% [at 10 µM]
O=C1C2CCCN2C(=O)N1CCCCN1CCN(c2cccc(C(F)(F)F)c2)CC1 (stereo not given) -13.4%
CC(=O)N1CCOc2ccc(S(=O)(=O)N3CCN(c4cccc(C(F)(F)F)c4)CC3)cc21 30.8%
C/C(=N\NC(=O)Cc1ccc(F)cc1)c1ccc(F)cc1 41.3%
Cc1ccc(NC(=S)N(CCCN2CCC(C)CC2)Cc2ccco2)cc1 -10.4%
CC(NC(=O)c1ccc(Cl)cc1)C(=O)N1CCCCC1 (stereo not given) -4.9%
CCCCCC(=O)Nc1ccc(C(=O)N/N=C/c2ccc([N+](=O)[O-])cc2)cc1 -44.8%
CC(CC(=O)N1CCN(S(=O)(=O)c2ccccc2)CC1)n1cncn1 (stereo not given) 3.92%
CCOC(=O)N1CCN(CCC(=O)Nc2ccccc2)CC1 4.5%
Nc1ccc(-c2sc(N)nc2-c2ccccc2)cc1 -17.2%
CCCCC(=O)Nc1nnc(S(=O)(=O)N(C)Cc2ccco2)s1 32.9%
CC(NC(=O)Nc1ccccc1)c1ccccc1 (stereo not given) -8.38%
COC(=O)C1(C)CC1(c1ccccc1)c1ccccc1 (stereo not given) 28%
CN(CC(=O)Nc1ccccc1[N+](=O)[O-])Cc1ccc(Br)cc1 16%
CC(C)c1nnc(NC(=O)CCC(=O)N2CCN(c3cccc(Cl)c3)CC2)s1 1.43%
O=C(COc1ccc(Cl)cc1)Nc1ccccc1CO 42.9%
CC1CN(S(=O)(=O)c2cccc(C(F)(F)F)c2)CN1C(=O)N1CCOCC1 (stereo not given) -13.4%
Cn1c(=O)c(-c2ccccc2)nc2cnc(N3CCNCC3)nc21 -20.6%
Nc1cc(N)nc(SCc2cccc(F)c2)n1 19.2%
CCCN1CCn2c3c(c4cc(Br)ccc42)CCCC31 (stereo not given) -5.16%
Cc1cc(C)nc(N/N=C/c2c(CO)cnc(C)c2O)n1 -28.5%
O=C(NC(=S)NC1CCS(=O)(=O)C1)c1cccc([N+](=O)[O-])c1 (stereo not given) -27.1%
COc1ccc(CN2CC(C(=O)NC3CCCCC3)CC2=O)cc1 (stereo not given) 1.66%
CC1=C(C(=O)OCC2CCCCC2)C(c2ccc(F)cc2)NC(=O)N1 (stereo not given) 44%
O=C(OCc1ccc(Br)cc1)c1cccc(-c2nnc(-c3ccccc3)o2)c1 -1.79%
COc1ccc(OC)c(NC(=O)c2ccc3c(c2)C(=O)N(c2ccc(OC(C)=O)cc2)C3=O)c1 1.31%
Cc1cc(/C=N/n2cnnc2)c(C)n1-c1cccc(C(=O)O)c1 -25.7%
COC(=O)CN1C(=O)[C@H]2[C@@H](/C=C/c3ccccc3)N3C(=O)CN(CC4CC4)C(=O)[C@@]3(Cc3ccccc3)[C@H]2C1=O -10.6%
Cc1nc2ccc(C(=O)N(C)CC3CCCN(CCc4ccc(Cl)cc4)C3)cc2[nH]1 (stereo not given) -7.12%
COc1ccc(C(=O)O/N=C(\N)c2ccccn2)cc1[N+](=O)[O-] -42.4% [at 1.91 µM]
COc1cccc(N(C(=O)CNC(=O)c2ccco2)C(C(=O)NC2CCCCC2)c2cccnc2)c1 (stereo not given) 1.27%
O=C(NC1CCCCCCC1)c1cccs1 -0.483%
Cc1ccc(NC(=O)C2CCN(S(=O)(=O)c3ccc4c(c3)NC(=O)CO4)CC2)cc1C 41.8%
CC(C)CNC(=O)C(=O)NCc1ccccc1 -0.503%
Cc1ccc(S(=O)(=O)NCC2CCC(C(=O)N3CCOCC3)CC2)cc1 (stereo not given) 1.41%
O=C(CNC(=O)c1ccc(-c2ccccc2)cc1)OCc1ccc(Cl)cc1 -13.7%
COc1cc(C(=O)Nc2cc(C(F)(F)F)ccc2N2CCOCC2)ccc1O 18.1%
CSc1ccccc1OCc1cc(C(=O)N(C)CCc2c(C)n[nH]c2C)no1 -3.27%
O=C(NC1CC1)c1cccc(Br)c1 -3.23%
O=C(O)c1ccc(S(=O)(=O)N2CCC(Cc3ccccc3)CC2)cc1 -17.6%
O=C(CCC(=O)c1cccs1)NC1CCCCCC1 9.7%
Cc1ccc(S(=O)(=O)NCc2ccc(C(=O)NC3CCC(C)CC3)cc2)cc1 (stereo not given) -6.33%
Cc1cccc(OCC(O)CN2CCN(S(=O)(=O)c3ccc(C)cc3C)CC2)c1 (stereo not given) 11.8%
COc1ccc(NC(=O)C2CCC(CNC(=O)[C@@H]3Cc4ccccc4CN3)CC2)cc1 (stereo not given in full) -28.2%
COC(=O)c1ccc(N2CCOCC2)c(NC(=O)c2ccc3c(c2)OCCO3)c1 -23.4%
COCCOC(=O)C1=C(C)NC(=O)NC1c1cc2c(cc1Br)OCO2 (stereo not given) -4.24%
CC(=O)N(Cc1cc(=O)[nH]c2ccccc12)c1ccc(C)cc1C -16.6%
Cc1ccc(NC(=O)C(CC(=O)O)C2CCCO2)c(C)c1 (stereo not given) -16.9%
O=C(Cc1cc(=O)[nH][nH]1)N/N=C/c1ccccc1[N+](=O)[O-] 7.28%
COCCN1C(=O)C(=O)/C(=C(/O)c2ccc(S(=O)(=O)N3CCOCC3)cc2)C1c1ccc(OC)c(OC)c1 (stereo not given) 1.24%
CNC(=S)NNC(=O)c1ccc(N(C)C)cc1 -16.2%
COc1cccc(CNc2ncc(-c3ccccc3)n2C)c1 -20.9%
CCOC(=O)NN1C(=O)c2ccccc2NC1c1cccc(O)c1 (stereo not given) 16.3%
CNC(=O)C(NC(=O)c1ccccc1)=C(C)C 4.05%
Cc1cc(C)c2nc(N3CCC(C(=O)NCCN4CCOCC4)CC3)sc2c1 7.01%
CC(NC(=O)C1CCCN(S(=O)(=O)c2ccc(-n3cnnn3)cc2)C1)c1ccc(F)cc1 (stereo not given) -2.24%
O=C(NCC1COc2ccccc2O1)C1(c2ccccc2)CCCC1 (stereo not given) 27.7%
N=c1c2c(-c3ccccc3)c(-c3ccccc3)oc2ncn1Cc1ccco1 22.8%
COC(=O)c1c(NC(=O)c2ccc(S(=O)(=O)N3CCOCC3)cc2)sc2c1CCN(C(C)C)C2 -7.46%
Cc1cc(-c2nnc(SCC(=O)Nc3ccc(S(N)(=O)=O)cc3)n2N)n[nH]1 -28.9%
Cc1ccc(N(Cc2cc3ccccc3[nH]c2=O)C(=O)c2cccs2)cc1 15.8%
O=C(CNC(=O)[C@@H]1Cc2ccccc2CN1)NC1CCCCC1 -15.9%
COc1cccc(NC(=O)N2CCCC2C(=O)NC2CCCCC2)c1 (stereo not given) -5.05%
COc1ccc(-n2nnnc2SCC(=O)Nc2ccccc2)cc1 44.6%
CCC(=O)N1CCN(c2ccccc2NC(=O)COc2cccc(C)c2C)CC1 -2.84%
O=C(O)CCn1c(Cc2ccccc2)nc2ccccc21 -26.5%
C/C(=N\N(C)C)c1ccc(OCCOc2ccc([N+](=O)[O-])cc2)cc1 26%
O=C(O)C1CC=CCC1C(=O)Nc1ccccc1C(=O)N1CCN(c2ccccc2)CC1 (stereo not given) 3.34%
Cc1cccc(NC(=O)C2CCN(C(=O)NC3CCCCC3)CC2)c1 -25.8%
Cc1cc(NCc2ccco2)n2c(nc3ccccc32)c1C#N 38.8%
CN(C)CCNC(=O)c1[nH]nc2c1CCc1ccccc1-2 -0.392%
COc1ccc(N2CCN(C(=O)Cn3cnc4sc(C)c(S(=O)(=O)N5CCOCC5)c4c3=O)CC2)cc1 6.53%
COc1cc(OC)cc(C(=O)Nc2nnc(SCC(=O)NCC3CCCO3)s2)c1 (stereo not given) 4%
CCOC(=O)CNc1nc(Cl)nc(Nc2ccc(OC)cc2OC)n1 17.4%
COc1cc(CN2CCC(n3nccc3NC(=O)CCCc3ccccc3)CC2)ccc1O 24.6%
COc1ccccc1-c1nc(N2CCN(C)CC2)c2ccccc2n1 -14.4%

Potency, active:
Cc1cccc(/C(N)=N/OC(=O)c2ccccc2Cl)c1 0.251 µM
COc1ccc(CN(C)C(=S)Nc2ccc(Cl)cc2Cl)cc1 17.8 µM
CCOC(=O)c1c(NC(=S)NC(=O)/C=C/c2cccs2)sc(C)c1C 1.26 µM
CCc1ccccc1N1CN(Cc2ccco2)CNC1=S 4.47 µM
Cn1cccc1/C=N/NC(=O)c1ccc(OC(F)(F)C(F)F)cc1 2 µM
O=c1cc(-c2ccc(O)c(O)c2)oc2cccc(O)c12 14.1 µM
CC(NC(=S)NNS(=O)(=O)c1ccc(C(C)(C)C)cc1)c1ccccc1 (stereo not given) 8.91 µM
S=c1nc(C23CC4CC(CC(C4)C2)C3)nc2sccn12 7.94 µM
O=c1c2ccccc2nc(N/N=C/c2ccccc2)n1O 11.2 µM
Cc1ccc(NC(=S)NC2CCCC2)cc1 3.55 µM
CC1CN(C(=S)Nc2ccc(Br)cc2Cl)CC(C)O1 (stereo not given) 12.6 µM
COc1cc(SC)ccc1C(=O)Nc1cc(C)ccn1 6.31 µM
Cc1cccc(C(=O)NC(=S)N2CCN(c3ccc([N+](=O)[O-])cc3)CC2)c1 0.447 µM
C=CCn1c(-c2ccc3[nH]c(C)c(C)c3c2)n[nH]c1=S 5.62 µM
O=C(COc1ccc(Cl)cc1Cl)N/N=C/c1ccccn1 12.6 µM
COc1cc(/C=N/NC(=S)Nc2cccnc2)cc(OC)c1O 6.31 µM
Cc1ccc(-c2csc(NC(=O)c3cnccn3)n2)cc1C 2.24 µM
CCCCn1c(SCC(=O)NCC2CCCO2)nc2ccc(N3CCOCC3)cc2c1=O (stereo not given) 2.51 µM
